{
  "source": "the supplement of paper PMC8728848",
  "binders": {"B1": {"name": "SfaEH (Escherichia coli), Q1RDG5 (protein)", "chain": "LLCRNNQTGQVFNSGDTSFRVNVSPVVQYDKSISVLDLSQLVSCQNEDSTGQNYDYLKILKGSGFSPALDTKTYGRLDFTSRPTGYARQLPLQFDLQVTEAFYQYGVWKPFPAKLYLYPAPGVFGKVINNGDLLATLYVNKFSTKGQEAGERNFTWRFYATNDVYIQTGTCRVSSNNVKVDLPSYPGGPVTVPLTVRCDQTQSVSYTLSGPVTGSGNTVFANTAASGSGGVGIQLSDNVGPVPAGQPRSLGQVGSSPVSLGLKASYALTGQASPTPGAVQSVINVTFSYN"}},
  "test_in_all_cases": "glycan array binding signal (z-score within array); higher = stronger binding",
  "settings_in_all_cases": "glycan notation: IUPAC condensed, linker removed",
  "key": {"Fuc(a1-2)Gal": {"target": "Fuc(a1-2)Gal", "outline": "(§1)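 Glycan array binding is given as a within-array Z-score, which can be read as non-binding when negative. The arrays, 3228 of them, came from the Consortium for Functional Glycomics database and were retained only where the protein sequence was available. Z-scores were averaged across arrays of the same protein sequence at different concentrations or buffers and across linkers.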"}, "[1]": {"target": "Fuc(a1-2)Gal(b1-3)GalNAc(b1-4)[Neu5Ac(a2-3)]Gal(b1-4)Glc", "outline": "as §1"}, "[2]": {"target": "Fuc(a1-2)Gal(b1-3)[Fuc(a1-4)]GlcNAc(b1-2)Man(a1-3)[Fuc(a1-2)Gal(b1-3)[Fuc(a1-4)]GlcNAc(b1-2)Man(a1-6)]Man(b1-4)GlcNAc(b1-4)[Fuc(a1-6)]GlcNAc(b1-4)[Fuc(a1-6)]GlcNAc", "outline": "as §1"}, "[3]": {"target": "Fuc(a1-2)Gal(b1-4)GlcNAc(b1-2)Man(a1-3)[Fuc(a1-2)Gal(b1-4)GlcNAc(b1-2)Man(a1-6)]Man(b1-4)GlcNAc(b1-4)[Fuc(a1-6)]GlcNAc", "outline": "as §1"}, "[4]": {"target": "Fuc(a1-2)Gal(b1-4)[Fuc(a1-3)]GlcNAc(b1-3)Gal(b1-4)[Fuc(a1-3)]GlcNAc(b1-3)Gal(b1-4)[Fuc(a1-3)]GlcNAc", "outline": "as §1"}, "[5]": {"target": "Fuc(a1-2)[Gal(a1-3)]Gal(b1-4)GlcNAc(b1-2)Man(a1-3)[Fuc(a1-2)[Gal(a1-3)]Gal(b1-4)GlcNAc(b1-2)Man(a1-6)]Man(b1-4)GlcNAc(b1-4)GlcNAc", "outline": "as §1"}, "[6]": {"target": "Fuc(a1-2)[Gal(a1-4)]Gal(b1-4)GlcNAc", "outline": "as §1"}, "[7]": {"target": "Fuc(a1-3)[Gal(b1-4)]GlcNAc", "outline": "as §1"}, "[8]": {"target": "Gal(b1-3)GalNAc(a1-3)[Fuc(a1-2)]Gal(b1-4)Glc", "outline": "as §1"}, "[9]": {"target": "Gal(b1-3)GlcNAc(a1-3)Gal(b1-4)GlcNAc", "outline": "as §1"}, "[10]": {"target": "Gal(b1-3)GlcNAc(b1-3)Gal(b1-4)GlcNAc(b1-3)Gal(b1-4)GlcNAc(b1-2)[Gal(b1-3)GlcNAc(b1-3)Gal(b1-4)GlcNAc(b1-3)Gal(b1-4)GlcNAc(b1-6)]Man(a1-6)[Gal(b1-3)GlcNAc(b1-3)Gal(b1-4)GlcNAc(b1-3)Gal(b1-4)GlcNAc(b1-2)Man(a1-3)]Man(b1-4)GlcNAc(b1-4)[Fuc(a1-6)]GlcNAc", "outline": "as §1"}, "[11]": {"target": "Gal(b1-3)[Fuc(a1-4)]GlcNAc(b1-3)Gal(b1-3)[Fuc(a1-4)]GlcNAc", "outline": "as §1"}, "[12]": {"target": "Gal(b1-3)[Neu5Ac(a2-6)]GlcNAc(b1-4)Gal(b1-4)Glc", "outline": "as §1"}, "[13]": {"target": "Gal(b1-4)GlcNAc(b1-2)[Gal(b1-4)GlcNAc(b1-4)]Man(a1-3)[GlcNAc(b1-4)][Gal(b1-4)GlcNAc(b1-2)[Gal(b1-4)GlcNAc(b1-6)]Man(a1-6)]Man(b1-4)GlcNAc(b1-4)GlcNAc", "outline": "as §1"}, "[14]": {"target": "Gal(b1-4)GlcNAc(b1-3)Gal(b1-3)GlcNAc", "outline": "as §1"}, "[15]": {"target": "Gal(b1-4)GlcNAc(b1-3)Gal(b1-4)GlcNAc(b1-3)Gal(b1-4)GlcNAc", "outline": "as §1"}, "[16]": {"target": "Gal(b1-4)GlcNAc(b1-3)Gal(b1-4)GlcNAc(b1-3)Gal(b1-4)GlcNAc(b1-3)Gal(b1-4)GlcNAc(b1-2)Man(a1-3)[Gal(b1-4)GlcNAc(b1-3)Gal(b1-4)GlcNAc(b1-3)Gal(b1-4)GlcNAc(b1-3)Gal(b1-4)GlcNAc(b1-2)Man(a1-6)]Man(b1-4)GlcNAc(b1-4)[Fuc(a1-6)]GlcNAc", "outline": "as §1"}, "[17]": {"target": "Gal(b1-4)GlcNAc(b1-3)Gal(b1-4)GlcNAc(b1-3)Gal(b1-4)GlcNAc(b1-3)Gal(b1-4)GlcNAc(b1-2)[Gal(b1-4)GlcNAc(b1-3)Gal(b1-4)GlcNAc(b1-3)Gal(b1-4)GlcNAc(b1-3)Gal(b1-4)GlcNAc(b1-6)]Man(a1-6)[Gal(b1-4)GlcNAc(b1-3)Gal(b1-4)GlcNAc(b1-3)Gal(b1-4)GlcNAc(b1-3)Gal(b1-4)GlcNAc(b1-2)Man(a1-3)]Man(b1-4)GlcNAc(b1-4)[Fuc(a1-6)]GlcNAc", "outline": "as §1"}, "[18]": {"target": "Gal(b1-4)GlcNAc(b1-3)Gal(b1-4)GlcNAc(b1-3)Gal(b1-4)GlcNAc(b1-3)Gal(b1-4)GlcNAc(b1-3)Gal(b1-4)GlcNAc(b1-2)Man(a1-3)[Gal(b1-4)GlcNAc(b1-3)Gal(b1-4)GlcNAc(b1-3)Gal(b1-4)GlcNAc(b1-3)Gal(b1-4)GlcNAc(b1-3)Gal(b1-4)GlcNAc(b1-2)Man(a1-6)]Man(b1-4)GlcNAc(b1-4)GlcNAc", "outline": "as §1"}, "[19]": {"target": "Gal(b1-4)GlcNAc(b1-3)Gal(b1-4)GlcNAc(b1-6)[Gal(b1-3)]GalNAc", "outline": "as §1"}, "[20]": {"target": "Gal(b1-4)GlcNAc(b1-3)[Gal(b1-4)GlcNAc(b1-6)]Gal(b1-4)GlcNAc", "outline": "as §1"}, "Gal3S6S(b1-4)GlcNAc": {"target": "Gal3S6S(b1-4)GlcNAc", "outline": "as §1"}, "Gal6S(b1-3)GlcNAc6S": {"target": "Gal6S(b1-3)GlcNAc6S", "outline": "as §1"}, "Gal6S(b1-4)Glc": {"target": "Gal6S(b1-4)Glc", "outline": "as §1"}, "GalNAc(b1-4)GlcNAc": {"target": "GalNAc(b1-4)GlcNAc", "outline": "as §1"}, "GalNAc3S(b1-4)GlcNAc": {"target": "GalNAc3S(b1-4)GlcNAc", "outline": "as §1"}, "GalNAc3S(b1-4)GlcNAc3S": {"target": "GalNAc3S(b1-4)GlcNAc3S", "outline": "as §1"}, "[21]": {"target": "GalNAc3S(b1-4)[Fuc(a1-3)]GlcNAc", "outline": "as §1"}},
  "note": "Only a selection was taken, and the strongest signals are over-represented in it overall.",
  "data": [
    {"binder": "B1", "values": [
      {"measurement": "glycan array binding signal (z-score)", "setting": "Fuc(a1-2)Gal", "result": -0.532},
      {"measurement": "glycan array binding signal (z-score)", "setting": "[1]", "result": -0.413},
      {"measurement": "glycan array binding signal (z-score)", "setting": "[2]", "result": 1.21},
      {"measurement": "glycan array binding signal (z-score)", "setting": "[3]", "result": -0.238},
      {"measurement": "glycan array binding signal (z-score)", "setting": "[4]", "result": 1.77},
      {"measurement": "glycan array binding signal (z-score)", "setting": "[5]", "result": -0.531},
      {"measurement": "glycan array binding signal (z-score)", "setting": "[6]", "result": 0.037},
      {"measurement": "glycan array binding signal (z-score)", "setting": "[7]", "result": -0.018},
      {"measurement": "glycan array binding signal (z-score)", "setting": "[8]", "result": -0.503},
      {"measurement": "glycan array binding signal (z-score)", "setting": "[9]", "result": -0.23},
      {"measurement": "glycan array binding signal (z-score)", "setting": "[10]", "result": 3.4},
      {"measurement": "glycan array binding signal (z-score)", "setting": "[11]", "result": 0.274},
      {"measurement": "glycan array binding signal (z-score)", "setting": "[12]", "result": -0.638},
      {"measurement": "glycan array binding signal (z-score)", "setting": "[13]", "result": 1.56},
      {"measurement": "glycan array binding signal (z-score)", "setting": "[14]", "result": 0.732},
      {"measurement": "glycan array binding signal (z-score)", "setting": "[15]", "result": 0.382},
      {"measurement": "glycan array binding signal (z-score)", "setting": "[16]", "result": -0.08},
      {"measurement": "glycan array binding signal (z-score)", "setting": "[17]", "result": 3.01},
      {"measurement": "glycan array binding signal (z-score)", "setting": "[18]", "result": 2.05},
      {"measurement": "glycan array binding signal (z-score)", "setting": "[19]", "result": -0.15},
      {"measurement": "glycan array binding signal (z-score)", "setting": "[20]", "result": 0.131},
      {"measurement": "glycan array binding signal (z-score)", "setting": "Gal3S6S(b1-4)GlcNAc", "result": 2.12},
      {"measurement": "glycan array binding signal (z-score)", "setting": "Gal6S(b1-3)GlcNAc6S", "result": -0.513},
      {"measurement": "glycan array binding signal (z-score)", "setting": "Gal6S(b1-4)Glc", "result": -0.148},
      {"measurement": "glycan array binding signal (z-score)", "setting": "GalNAc(b1-4)GlcNAc", "result": -0.125},
      {"measurement": "glycan array binding signal (z-score)", "setting": "GalNAc3S(b1-4)GlcNAc", "result": -0.199},
      {"measurement": "glycan array binding signal (z-score)", "setting": "GalNAc3S(b1-4)GlcNAc3S", "result": 0.153},
      {"measurement": "glycan array binding signal (z-score)", "setting": "[21]", "result": 2.28}
    ]}
  ]
}
